JMJD2A Tudor inh: JMJD2A Tudor domain (human) inhibition | AlphaScreen JMJD2A-Tudor / H3K4me3 peptide binding | 4.4% of 390,000 active | Potency, µM (doses to about 114 µM), without a hit: at the highest dose activity change, negative = inhibition, most hits filed as inhibitors | AID 504339; note: potency is the fitted concentration of half-maximal effect; % is set by controls: 0 for no effect and ±100 for the full control effect; nearly all actives have a fitted effect of over 50% in size
Target sequence (O75164 whole entry, looked up, the tested form may be a part): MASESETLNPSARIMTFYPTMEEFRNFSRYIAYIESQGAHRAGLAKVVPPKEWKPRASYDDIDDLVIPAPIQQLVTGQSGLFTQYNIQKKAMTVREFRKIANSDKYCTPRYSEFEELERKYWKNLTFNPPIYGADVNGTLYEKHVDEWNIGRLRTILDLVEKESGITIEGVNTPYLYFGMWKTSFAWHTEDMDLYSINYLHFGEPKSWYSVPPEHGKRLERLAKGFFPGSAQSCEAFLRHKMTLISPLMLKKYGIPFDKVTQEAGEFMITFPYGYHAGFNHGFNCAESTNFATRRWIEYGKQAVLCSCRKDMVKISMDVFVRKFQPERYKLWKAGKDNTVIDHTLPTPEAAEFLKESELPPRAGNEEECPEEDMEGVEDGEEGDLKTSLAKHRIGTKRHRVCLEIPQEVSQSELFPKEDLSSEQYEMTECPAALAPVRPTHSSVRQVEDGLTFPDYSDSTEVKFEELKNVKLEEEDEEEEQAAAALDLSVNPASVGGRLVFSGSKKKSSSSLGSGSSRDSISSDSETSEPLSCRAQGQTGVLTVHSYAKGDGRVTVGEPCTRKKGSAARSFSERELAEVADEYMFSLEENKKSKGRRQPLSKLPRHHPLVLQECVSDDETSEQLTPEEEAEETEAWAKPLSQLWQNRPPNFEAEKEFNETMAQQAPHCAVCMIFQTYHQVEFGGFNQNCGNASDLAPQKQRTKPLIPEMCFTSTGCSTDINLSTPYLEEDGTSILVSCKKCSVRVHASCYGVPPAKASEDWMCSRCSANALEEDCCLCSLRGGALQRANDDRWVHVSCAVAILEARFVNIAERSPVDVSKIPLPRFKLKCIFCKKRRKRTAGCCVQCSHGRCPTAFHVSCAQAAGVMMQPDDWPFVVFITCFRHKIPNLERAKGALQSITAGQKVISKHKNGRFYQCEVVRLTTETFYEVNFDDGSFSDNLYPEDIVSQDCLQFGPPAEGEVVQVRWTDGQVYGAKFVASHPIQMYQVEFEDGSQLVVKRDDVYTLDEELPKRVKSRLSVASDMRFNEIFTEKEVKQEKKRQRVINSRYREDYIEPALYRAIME
Six1-Eya2 blk: Six1/Eya2 interaction inhibition. AID 651725. activity change, % (test concentration not listed). AlphaScreen GST-Six1/His-Eya2 binding, biochemical; stronger effect = lower value. 0.56% of 360,000 active; in the data active = activity change below about -65%; inconclusive = mostly about -30% to -63%; note: % is set by controls: 0 for no effect and ±100 for the full control effect
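Compounds are tested against tagged Six1 and Eya2 proteins bridged by glutathione donor and nickel acceptor beads; after a one-hour incubation at 37 °C without light, AlphaScreen emission is recorded.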
G9a block: inhibitors of human histone lysine methyltransferase G9a; Q96KQ7; G9a H3K9 monomethylation, AlphaScreen, 2 h; Potency, µM (titrated, usually from 102 µM), for the others: at the highest dose activity, negative = inhibition, most hits filed as inhibitors; 8.8% of 350,000 active; AID 504332; note: potency is the fitted concentration of half-maximal effect; % is set by controls: 0 for no effect and ±100 for the full control effect; nearly all actives have a fitted effect of over 75% in size
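G9a (20 nM) preincubated 15 min RT with compounds, then 500 nM biotinylated H3K9 peptide and 20 uM SAM added; 2 h RT reaction. Monomethyl-H3K9 product detected by AlphaScreen with anti-H3K9me1 antibody, streptavidin donor and anti-rabbit IgG acceptor beads.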
BAZ2B block: BAZ2B (human) inhibition | AlphaScreen BAZ2B-H3K14Ac peptide displacement | Potency, µM (doses to about 114 µM), for inactives: top-dose activity change, negative = inhibition, usual class: inhibitors | Q9UIF8 | 4.4% of 360,000 active; note: potency is the fitted concentration of half-maximal effect; % is set by controls: 0 for no effect and ±100 for the full control effect; nearly all actives have a fitted effect of over 60% in size
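Complex of BAZ2B and biotin-H3K14Ac (50 nM apiece) forms over 30 min at RT, then faces library compounds up to 110 uM for another 30 min; AlphaScreen beads added, 20 min dark incubation, luminescence read.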
HP1b chromo inh: inhibitors of HP1-beta chromodomain binding to methylated histone tails | 0.56% of 390,000 active | Potency, µM (doses to about 114 µM), without a hit: at the highest dose activity change, negative = inhibition, most hits filed as inhibitors | P83916 | AlphaScreen HP1-beta / biotin-H3K9me3 peptide binding; note: potency is the fitted concentration of half-maximal effect; nearly all actives have a fitted effect of over 70% in size
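HP1-beta protein (50 nM final) preincubated 30 min at room temperature with biotinylated H3(1-18)K9me3 peptide (50 nM) in PBS pH 7.4, 0.01% Tween-20, then compound added for 30 min. AlphaScreen streptavidin donor/nickel chelate acceptor beads (10 ug/mL final), 30 min dark, luminescence read.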
CtBP-E1A blk: inhibitors of CtBP/E1A interaction; AlphaScreen GST-E1A/His-CtBP binding, 1536-well; stronger effect = lower value; activity change, % (no concentration beside the values); 0.49% of 340,000 active; AID 651724; in the data active = activity change below about -65%; inconclusive = mostly about -30% to -63%; note: % is set by controls: 0 for no effect and ±100 for the full control effect
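Steps: dispense buffer (Tris pH 8.0, NaCl 300 mM, TCEP 1 mM, BSA, Tween 20); add 5X protein mix (GST-E1A, His-CtBP, 125 nM each); pin 23 nL compound; 2 h at 37 °C, dark; add 5X beads (50 ug/mL); 1 h; read.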
Active calls of the source: *; [ ] = another dose, or the depositor's remark. Hits are enriched below; roughly 10% of the tested compounds scored in any of these assays. Unless noted, calls come from the whole dose curve; as a rule, active = well fitted inhibition curve with a large enough effect; inconclusive = small, poorly fitted or top-dose-only effect; inactive = no such curve, though single readings can be large or run the other way.

For COc1cc(N=Nc2c(C)n(C)n(-c3ccccc3)c2=O)ccc1N the results were JMJD2A Tudor inh -10%, Six1-Eya2 blk -4, G9a block 50µM*, BAZ2B block -25%, HP1b chromo inh 11% and CtBP-E1A blk -3.
`C=CCN(C(=O)c1csnn1)C(C(=O)NC1CCCC1)c1ccccc1F` (centres undefined) gave JMJD2A Tudor inh -15%, Six1-Eya2 blk 8, G9a block -7%, BAZ2B block -1%, HP1b chromo inh -12% and CtBP-E1A blk 0.
Screening O=C(NC(=S)N(Cc1ccccc1)c1ccccn1)C1CC1 returned JMJD2A Tudor inh -2%, Six1-Eya2 blk -4, G9a block 14µM*, BAZ2B block 2%, HP1b chromo inh 13% and CtBP-E1A blk -16.
`CC(Oc1ccccc1)C(=O)Nc1cc(Cl)ccc1-n1cncn1` (centres undefined) gave JMJD2A Tudor inh -1%, Six1-Eya2 blk 0, G9a block 45µM*, BAZ2B block -4%, HP1b chromo inh 24% and CtBP-E1A blk 8.
Cc1c(Cl)cccc1Nc1nc(NCCO)c2ccccc2n1 was read as JMJD2A Tudor inh -15%, Six1-Eya2 blk 1, G9a block 79µM*, BAZ2B block -16%, HP1b chromo inh 16% and CtBP-E1A blk -4.
For Cc1cc(C)c(CC(=O)c2ccccc2)c(C)c1 the results were JMJD2A Tudor inh 1%, Six1-Eya2 blk 3, HP1b chromo inh 22% and CtBP-E1A blk 0.
Cc1ccc(SCC(=O)OCC(=O)NCCc2ccccc2)cc1C was read as JMJD2A Tudor inh 30%, Six1-Eya2 blk 7, G9a block 5%[12.7 µM], BAZ2B block 25%, HP1b chromo inh 47% and CtBP-E1A blk 10.
`COCc1cc(C)nc(SCC(=O)Nc2nc(C)cs2)c1C#N` gave JMJD2A Tudor inh -1%, Six1-Eya2 blk -10, G9a block 14%, BAZ2B block 8%, HP1b chromo inh 33% and CtBP-E1A blk 4.
Screening CCOC(=O)c1c(C)oc2nc(C)nc(Nc3cc(C)cc(C)c3)c12 returned JMJD2A Tudor inh -8%, G9a block -19%[59 µM], BAZ2B block -6%[57.1 µM] and HP1b chromo inh 28%.
O=C(Cc1nnc(-c2cc3ccccc3[nH]2)o1)Nc1cc(C(F)(F)F)ccc1Cl was read as JMJD2A Tudor inh -31%.
OCCN1CCN(Cc2cc(Cl)c3cccnc3c2O)CC1 was read as JMJD2A Tudor inh 13µM*, Six1-Eya2 blk -90*, G9a block 50µM*, BAZ2B block 7.9µM*, HP1b chromo inh 4% and CtBP-E1A blk -95*.
C=CCc1cccc([C@@H]2[C@@H](C)CC[C@H]3C(=O)N4[C@@H](c5cc(OC)c(OC)c(OC)c5)c5[nH]c6ccccc6c5C[C@H]4C(=O)N23)c1 was read as G9a block 50µM* and BAZ2B block inconclusive.
For CC1CCN(c2ccc(C(=O)O)cc2N)CC1 the results were JMJD2A Tudor inh -25%, Six1-Eya2 blk -2, G9a block 79µM*, BAZ2B block 50µM*, HP1b chromo inh 6% and CtBP-E1A blk 2.
Screening O=C(O)c1cccnc1SCc1ccc([N+](=O)[O-])cc1 returned JMJD2A Tudor inh 2%, Six1-Eya2 blk 1, G9a block -2%, BAZ2B block -6% and HP1b chromo inh 63%.
For Cn1c(OCc2cccnc2)nc2c1c(=O)n(Cc1ccc(F)cc1)c(=O)n2C the results were JMJD2A Tudor inh -20%, Six1-Eya2 blk -16, G9a block -12%[12.7 µM], BAZ2B block -14%, HP1b chromo inh 21% and CtBP-E1A blk 3.
For C=CCn1c(SCc2csc(-c3ccc(C)cc3)n2)nnc1-c1ccccc1OC the results were JMJD2A Tudor inh inconclusive, Six1-Eya2 blk -5, G9a block 32µM*, BAZ2B block 2%, HP1b chromo inh 11% and CtBP-E1A blk -2.
`O=C(COc1ccccc1)NC(Cc1c[nH]c2ccccc12)C(=O)O` (centres undefined) gave JMJD2A Tudor inh -20%, Six1-Eya2 blk 5, G9a block 35µM*, BAZ2B block -39%, HP1b chromo inh 22% and CtBP-E1A blk 0.
C[C@]12C[C@H](O)C3[C@@H](CCC4=CC(=O)CC[C@@]43C)[C@@H]1CC[C@@H]2C(=O)CO (some centres undefined) was read as G9a block 32%[12.7 µM].
`Cc1ccc(/C=C/C(=O)Nc2ccncc2)o1` gave JMJD2A Tudor inh inconclusive, Six1-Eya2 blk 2, G9a block inconclusive, BAZ2B block 1%, HP1b chromo inh -20% and CtBP-E1A blk 10.
Screening C#CCCc1cscc1/C=[N+](\[O-])c1ccc(C(=O)OCC)cc1 returned JMJD2A Tudor inh 50µM*, Six1-Eya2 blk -5, G9a block 7%[0.501 µM], BAZ2B block -33%, HP1b chromo inh inconclusive and CtBP-E1A blk 0.
For Cc1ccc(OCC(=O)NNC(=S)NC(=O)C2CC2)c(C)c1 the results were G9a block 10µM* and BAZ2B block -22%.
For CC1=Nn2c(nnc2-c2ccccn2)SC1 the results were JMJD2A Tudor inh 22µM*, Six1-Eya2 blk -19, G9a block -21%[12.7 µM], BAZ2B block 50µM*, HP1b chromo inh 32% and CtBP-E1A blk -18.
For O=C(CCN1C(=O)/C(=C/c2cccc(Br)c2)SC1=S)NNC(=O)c1cccnc1 the results were JMJD2A Tudor inh -9%, Six1-Eya2 blk -4, G9a block -20%, BAZ2B block 3%, HP1b chromo inh 11% and CtBP-E1A blk -17.
COc1ccc(-c2cc(C(=O)N3CCCCCC3)c3ccccc3n2)c(OC)c1 was read as JMJD2A Tudor inh -28%, Six1-Eya2 blk -8, G9a block 40µM*, BAZ2B block -34%, HP1b chromo inh 18% and CtBP-E1A blk -3.
`S=c1[nH]nc(-c2ccncc2)n1/N=C/c1ccccc1` gave JMJD2A Tudor inh 7.9µM*, Six1-Eya2 blk 10, G9a block 1.3µM*, BAZ2B block -7%, HP1b chromo inh 11% and CtBP-E1A blk 13.
Screening CC(=O)Nc1nc(-c2ccccc2)c(-c2ccccc2)s1 returned JMJD2A Tudor inh -22% and HP1b chromo inh 25%.
Screening O=c1[nH]c2ccsc2c(=O)n1CCO returned JMJD2A Tudor inh -4%, Six1-Eya2 blk -3, G9a block 22%, BAZ2B block -1%, HP1b chromo inh 27% and CtBP-E1A blk -12.
Screening O=C(c1csnn1)N1CCC2(CC1)CCN(c1ccccn1)CC2 returned G9a block -1%[12.7 µM].
